Measured values published in PubChem BioAssay (EPA / NIEHS).
A structure can be active in one record and inactive in another. The source made the active and inactive calls. How the source made its calls: active means hit-call score of the fitted dose curve at least 0.9, where 1 is the maximum; inactive means score below 0.9.

Key:
[1] = CCTE_Mundy_HCI_Cortical_NOG_NeuriteCount: CCTE's Neurite Outgrowth Assay in rat cortical cells for Neurite Count, Mundy Lab (AID 2284212);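 further: cells fixed about two days after chemical exposure began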
Outline: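 Neurite number per cell from high-content imaging of betaIII-tubulin immunostaining, with Hoechst nuclear counterstain.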

[2] = CCTE_Mundy_HCI_Cortical_NOG_NeuriteLength: CCTE's Neurite Outgrowth Assay in rat cortical cells for Neurite Length, Mundy Lab (AID 2284213)
Outline: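 Neurite length was read by high-content imaging of βIII-tubulin-labelled neurites in rat primary cortical cultures. Activity was fitted relative to DMSO.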

[3] = CCTE_Mundy_HCI_Cortical_Synap_Neur_Matur_NeuriteLength: CCTE's Synaptogenesis and Neurite Maturation Assay in rat cortical cells for Neurite Length, Mundy Lab (AID 2284214)
Outline: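 Neurite length in rat primary cortical cultures is imaged after MAP2, synaptophysin and Hoechst staining. Dosing starts DIV 7, ending DIV 12; DMSO serves as negative control and baseline.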

[4] = CCTE_Mundy_HCI_Cortical_Synap_Neur_Matur_NeuriteSpotCountPerNeuron: CCTE's Synaptogenesis and Neurite Maturation Assay in rat cortical cells for Neurite Spot Count per Neuron Count, Mundy Lab (AID 2284215)
Outline: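 Rat primary cortical cells received AraC at DIV 5, then chemicals with a media change at DIV 7, and were fixed at DIV 12. Synaptophysin puncta on MAP2-stained neurites per neuron were counted by high-content imaging, fitted relative to DMSO.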

[5] = CCTE_Mundy_HCI_Cortical_Synap_Neur_Matur_SynapseCount: CCTE's Synaptogenesis and Neurite Maturation Assay in rat cortical cells for Synapse Count, Mundy Lab (AID 2284218)
Outline: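 Synapse count per neuron is measured in rat cortical neurons exposed to chemicals between DIV 7 and DIV 12, with glial growth arrested by AraC at DIV 5. Synaptophysin and MAP2 staining is imaged automatically; activity is fitted relative to DMSO.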

[6] = CCTE_Mundy_HCI_Cortical_Synap_Neur_Matur_NeuriteCount: CCTE's Synaptogenesis and Neurite Maturation Assay in rat cortical cells for Neurite Count, Mundy Lab (AID 2284222);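 on outcome: exposure from day 7 to day 12 in vitro with readout at day 12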
Outline: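 In this multiplexed morphology readout, rat primary cortical neurons are fixed at DIV 12 following dosing at DIV 7 and stained for MAP2, synaptophysin and nuclei. High-content image analysis yields neurite count.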

[7] = CCTE_Mundy_HCI_Cortical_Synap_Neur_Matur_CellBodySpotCount: CCTE's Synaptogenesis and Neurite Maturation Assay in rat cortical cells for Cell Body Spot Count, Mundy Lab (AID 2284223)
Outline: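 Rat primary cortical cultures received AraC at DIV 5 to arrest glia, were dosed with chemical at DIV 7 with media change, and were fixed at DIV 12 (288.33 h). Synaptophysin puncta on MAP2-positive cell bodies per neuron were counted by high-content imaging versus DMSO.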

[8] = BSK_BT_PBMCCytotoxicity: PBMC Cytotoxicity Assessment in the BioMAP Diversity Plus: BT Assay (AID 2284225); details: primary human B cells with PBMC;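 further: PBMC viability measured by Alamar Blue dye reduction fluorescence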
Outline: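 75,000 cells/well; cpd 1 h → SEB + TSST-1 (20 ng/mL final each) → 90 h → Alamar Blue 6 h → fluor. 546/580 nm. DMSO = neg. control/baseline.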

[9] = TAMU_PeakParms_SingleDonor1434_Chronotropy: Texas A&M University (TAMU) 1.5-hr Human Induced Pluripotent Stem Cell (iPSC)-derived Cardiomyocytes Calcium (Ca+2) Flux Assay for Cardiotoxicity: Chronotropy (changes in peak frequency) (AID 2284217); details: actives raise or lower the signal
Outline: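 Using fluorescent Ca2+ flux, average beats per second are measured in human iPSC-derived cardiomyocytes treated 90 min (0.5% DMSO vehicle, 0.2–100 uM). Non-beating data points are removed; activity is modeled in both directions relative to DMSO controls.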

For `N[C@@H](CCC(=O)O)C(=O)O`, the outcome [1] was “inactive”, the outcome [2] was “inactive” and the outcome [3] was “inactive”. The outcome [4] was “inactive”, the outcome [5] was “inactive” and the outcome [6] was “inactive”. For the same molecule, the outcome [7] was “inactive”.

For `OCCN1CCOCC1`, the outcome [8] was “inactive”.

In the case of `C=CC(=O)OCC(CO)(COC(=O)C=C)COC(=O)C=C`, the AC50 [8] is reported as 1.7 µM (active).

In the case of `CNC(=C[N+](=O)[O-])NCCSCc1ccc(CN(C)C)o1`, the outcome [9] is reported as “inactive”.

In the case of `c1ccc(Sc2ccccc2)cc1`, the outcome [8] is reported as “inactive”.

In the case of `CC1=CC(C)C(C=O)C(C)C1` (stereo not drawn) (tested in a mixture with another compound), the outcome [8] is reported as “inactive”.

With `CCCCCCCCCC(=O)OCC` the outcome [8] was “inactive”.

In the case of `CCCCC(CC)COC(=O)COc1ccc(Cl)cc1C` (stereo not drawn), the outcome [1] is reported as “inactive”, the outcome [2] is reported as “inactive” and the AC50 [3] is reported as 14.1 µM (active). The AC50 [4] was 16.3 µM (active), the AC50 [5] was 16.4 µM (active) and the AC50 [6] was 17.1 µM (active). The AC50 [7] was 25 µM (active).

In the case of `NC(=O)c1c(Cl)cccc1Cl`, the outcome [8] is reported as “inactive”.

With `CC/C(=C(\c1ccccc1)c1ccc(OCCN(C)C)cc1)c1ccccc1` the outcome [9] was “inactive”.

For `C=C1CC/C=C(\C)CC[C@@H]2[C@@H]1CC2(C)C`, the outcome [8] was “inactive”.

In the case of `CC(=O)OC(C)(C)C1CC=C(C)CC1` (stereo not drawn), the outcome [8] is reported as “inactive”.

In the case of `CCOC(=O)C=Cc1ccccc1`, the outcome [8] is reported as “inactive”.

For `N#CCCNCCC#N`, the outcome [1] was “inactive”, the outcome [2] was “inactive” and the outcome [3] was “inactive”. For the same molecule, the outcome [4] was “inactive”, the outcome [9] was “inactive” and the outcome [5] was “inactive”. For the same molecule, the outcome [6] was “inactive” and the outcome [7] was “inactive”.

In the case of `O=S(=O)(O)C(F)(F)C(F)(F)OC(F)(F)C(F)(F)F`, the outcome [8] is reported as “inactive”.

With `CCCCCCCCCCCCS` the outcome [8] was “inactive”.

With `O=C(O)C(F)(F)C(F)(F)C(F)(F)C(F)(F)C(F)(F)C(F)(F)C(F)(F)C(F)F` the AC50 [8] was 19.8 µM (active) and the outcome [8] was “inactive”.

For `c1ccc2c(c1)-c1ccc3ccc4cccc5cc-2c1c3c45`, the outcome [8] was “inactive”.
